Among all 55,000 sequences or so, about 4,100 (7.5%) were called active. No stated cut-off is given here; in the data, active = GI50 up to about 1.1 µM and inactive = higher. Not all results are given here. Measured potencies and affinities stand elsewhere.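 The compound was tested at five concentrations on cells cultured in 96-well plates, with a 48-hour exposure period. GI50 marks 50% less growth.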
Test system: SF-539
Test: NCI tumour cell line growth inhibition, 48 h

Substance	GI50
[Bis(aminomethyl)tetramethylenesilane]dichloropaltinum(II), CHEMBL2146205	20.5 µM
[Bis(aminomethyl)diethylsilane]tetrachloroplatinum(IV), CHEMBL2146203	2.49 µM
[Bis(aminomethyl)pentamethylenesilane]tetrachloropaltinum(IV), CHEMBL2146204	0.558 µM
[Bis(aminomethyl)tetramethylenesilane]tetrachloropaltinum(IV), CHEMBL2146189	2.18 µM
[Bis(aminomethyl)dimethylsilane]dichloroplatinum (II), CHEMBL2146201	23.4 µM
cis-Bis[[(trimethylsilyl)methyl]amino]tetrachloroplatinum(IV), CHEMBL2146191	4.24 µM
[Bis(aminomethyl)dimethylsilane]tetrachloroplatinum(IV), CHEMBL2146190	4.99 µM
[Bis(aminomethyl)pentamethylenesilane]dichloropaltinum(II), CHEMBL2146202	1.48 µM
mu-(1,7-nanodiamine-N,N')bis-(cis-aminedichloroplatimum (II)), CHEMBL2146215	27.4 µM
CISPLATIN, CHEMBL11359	1.66 µM
[Bis(aminomethyl)ethylmethylsilane]tetrachloroplatinum(IV), CHEMBL2146192	3.05 µM

— ChEMBL document CHEMBL1201862, “PubChem BioAssay data set” (2004)
